Hits are enriched below; roughly 1.6% of the tested compounds scored in any of these assays.
Rce1 inh – inhibitors of yeast Ras-converting enzyme; AID 2563; 0.27% of 290,000 active; calls only; yeast membranes, quenched prenylated peptide cleavage fluorescence; Q03530;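 active = fall in fluorescence gain of 50% or more versus controls, with final raw signal at or below 3038400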;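 note: plate controls were neutral control wells for no effect and wells lacking membranes for full effect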
Target sequence (Q03530 whole entry, looked up): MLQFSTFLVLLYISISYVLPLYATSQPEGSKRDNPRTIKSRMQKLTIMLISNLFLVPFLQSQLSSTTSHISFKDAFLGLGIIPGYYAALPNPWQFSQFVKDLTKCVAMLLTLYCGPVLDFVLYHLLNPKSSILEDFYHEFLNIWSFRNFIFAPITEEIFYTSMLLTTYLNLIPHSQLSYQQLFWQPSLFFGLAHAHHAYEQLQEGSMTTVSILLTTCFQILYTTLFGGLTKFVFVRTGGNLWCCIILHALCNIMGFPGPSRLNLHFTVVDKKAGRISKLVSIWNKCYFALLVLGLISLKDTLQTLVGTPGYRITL
V-ATPase pHluor – regulators of yeast V-ATPase proton transport; AID 504577; S. cerevisiae, pHLuorin cytosolic pH fluorescence; 0.37% of 350,000 active; response, % at 10 µM; in the data active = response mostly above about 7.3%, no sharp cut-off; inactive = mostly below about 5.4%; note: actives read high
NALP3 yeast inh – NALP3 inhibition in yeast; Yeast reconstituted NLRP3/ASC/caspase-1, beta-gal luminescence, 24 h; inhibition, % at 10 µM; AID 2825; 0.39% of 330,000 active;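 active = inhibition of 50% or more; inactive = inhibition below 50%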;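 note: plate controls were induced DMSO wells for no effect and uninduced yeast grown without galactose for full effect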
PERK inhibitor – inhibitors of human PERK kinase; Q9NZJ5; CHO PERK-DD fusion, SEAP luminescence translation reporter; inhibition, % at 5.6 µM; 0.17% of 220,000 active; AID 1416;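 active = inhibition above the mean inhibition of all tested compounds plus 3 SD, set separately per screening campaign, cut at about 2.9% in these data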;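 note: PERK kinase domain activated by AP20187 dimerizer at 100 nM; 0% = DMSO with dimerizer and 100% = rapamycin at 8.4 µM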
NALP1 yeast inh – NALP1 inhibition; S. cerevisiae NALP1/ASC/caspase-1 growth, X-gal OD620, 72 h; inhibition, % at 10 µM; 0.61% of 280,000 active; AID 2071; in the data active = inhibition mostly above about 24%, no sharp cut-off; inactive = mostly below about 32%
CR mimetic SO – yeast age-related superoxide inhibition as caloric restriction mimetic; superoxide response (% of plate mean), % at 10 µM; 0.18% of 330,000 active; S. cerevisiae aged cells, superoxide DHE fluorescence; active compounds read low;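 active = superoxide response under a set limit, about three screen SD below normal, cut at about 65% in these data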;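 note: yeast aged for seven days with compound at 30 °C before DHE staining; 100% = average MFI of all compound-treated wells on the plate with controls excluded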
Numbers without * were called inactive; i = inactive; . = no result given; + = active, no number.

SMILES	Rce1 inh	V-ATPase pHluor	NALP3 yeast inh	PERK inhibitor	NALP1 yeast inh	CR mimetic SO
CCOC(=O)c1cc2c(=O)[nH]ccc2nc1C(F)(F)F	i	2	-14	1	7	107
COc1cc(-c2cc(-c3ccc(O)cc3)nc(N)c2C#N)ccc1O	+	0	20	0	10	100
CC(C)NC(=O)c1c(O)c2cccc3c2n(c1=O)CCC3	i	3	14	.	5	105
COC(=O)N(C)C[C@@H]1OCc2cnnn2CCCC(=O)N([C@H](C)CO)C[C@@H]1C	.	-2	.	.	.	.
CCN(CC)CCNc1ccc(CO)c2oc3ccccc3c(=O)c12	.	1	.	.	.	.
c1ccc(CNc2nc(N3CCN(Cc4ccccc4)CC3)nc3ccccc23)cc1	+	0	35	0	.	90
CN(C)CCCN(C(=O)c1ccc2c(c1)CCCC2)c1nc2ccc(Cl)cc2s1	i	0	33	-1	82*	106
Cn1cc(CN2CCN(c3ccccc3)CC2)c2ccccc21	i	5	13	-1	26*	92
CCN(CC)S(=O)(=O)c1cc(OCC(N)=O)c(C)cc1Cl	i	14*	9	0	21	103
Cc1cccc(C)c1C(OCCN(C)C)C1CCCCC1 (stereo unspecified)	i	-2	12	0	51*	94
Nc1nccc(NCCSCc2ccccc2)n1	.	-2	.	.	.	.
O=C(NCCc1ccccc1C(F)(F)F)c1cc(COc2ccccc2)on1	.	-1	.	.	.	.
O=C(c1cccs1)N1C[C@@H](n2cc(C3CC3)nn2)[C@H](O)C[C@@H]1c1ccc(Cl)cc1	.	0	.	.	.	.
CN1CCN(C(=O)C2=C[C@@H](C3CCCCC3)C[C@@H](OCc3ccc(CO)cc3)O2)CC1	i	-5	11	1	24*	98
COc1cc(/C=C2/S/C(=N/S(=O)(=O)Cc3ccccc3)NC2=O)c([N+](=O)[O-])cc1OC	i	0	2	3.0*	1	116
Cc1ccc(NC(=O)CN2CCN(S(=O)(=O)c3ccc4c(c3)OCCO4)CC2)c(C)c1	.	3	.	.	.	.
CC#CCOCC1CNC(=O)O1 (stereo unspecified)	.	2	.	.	.	.
CN(c1ccccc1)S(=O)(=O)c1cccc(C(=O)OCC(=O)NCc2ccco2)c1	i	1	-14	1	24*	116
O=C1CN(C(=O)NCC(=O)N[C@H](C(=O)O)c2ccccc2)c2ccccc2N1	i	2	9	.	26	73
CC(=O)Oc1ccc2c(=O)c(-c3nc4ccccc4s3)coc2c1	i	-3	18	0	28*	93
CC(C)C(=O)c1cn(CC(=O)O)c2ccccc12	i	-1	-3	0	26*	101
O=C1CC(=O)N(CCNc2ncc(C(F)(F)F)cc2Cl)C(=O)N1	i	-2	-3	1	-4	94
CC(=O)n1c2c(c3ccccc31)OC(N)=C(C#N)C2c1ccc(C(C)C)cc1 (stereo unspecified)	i	-2	14	1	34*	96
CCC1CCCCN1C(=O)CSc1nnc(-c2ccc(OC)cc2)o1 (stereo unspecified)	i	3	10	0	44*	99
Fc1ccc(Nc2ccnc(Nc3ccc(F)cc3)n2)cc1	i	-2	21	-1	84*	107
SMILES	Rce1 inh	V-ATPase pHluor	NALP3 yeast inh	PERK inhibitor	NALP1 yeast inh	CR mimetic SO
Cc1ccc(S(=O)(=O)CC(=O)N(CCCN2CCOCC2)c2nc3c(F)cccc3s2)cc1	i	2	9	.	.	91
CCC/C=C/c1ccc(CN2C(C)C(=O)N(Cc3cn(CCC4OCCO4)nn3)CCS2(=O)=O)cc1 (stereo unspecified)	.	-2	.	.	.	.
COc1ccc([C@@]23Oc4cc(OC)cc(OC)c4[C@]2(O)[C@H](O)[C@H](C(=O)N(C)C)[C@H]3c2ccccc2)cc1	.	-3	.	.	.	.
COC(C/C=C/[C@H](O)[C@H](C)OCc1ccccc1)OC	+	2	14	.	.	.
CC(=O)c1c(O)c2ccccc2n(C(C)C)c1=O	i	-2	-7	2	31*	81
CCC(c1nnnn1C(C)(C)CC)N(CCCO)Cc1cc2cc(C)cc(C)c2[nH]c1=O (stereo unspecified)	i	-2	.	0	35*	.
COc1ccc(CNCCC(c2ccc(F)cc2)c2ccc(OC)cc2)cc1 (stereo unspecified)	i	1	23	0	79*	109
N/C(Cc1ccc([N+](=O)[O-])cc1)=N\OC(=O)c1ccc2ccccc2c1	+	-1	28	1	30	115
COc1ccc(CCN2CC(C(=O)NCCc3ncccc3C)CCC2=O)cc1 (stereo unspecified)	.	0	.	.	.	.
Cc1ccc(S(=O)(=O)N2CCN(S(=O)(=O)N3CCOCC3)CC2)cc1C	i	2	16	1	8	86
CCOc1ccc(C(=O)Nc2cnn(Cc3ccc(Cl)c(Cl)c3)c2)cc1	i	40*	15	0	4	111
CC1C(=O)N(Cc2cn(CCC3OCCO3)nn2)CCS(=O)(=O)N1Cc1ccc(-c2ccc(F)nc2)cc1 (stereo unspecified)	.	1	.	.	.	.
COc1ccc(C2SCC(=O)N2c2c(C)n(C)n(-c3ccccc3)c2=O)cc1 (stereo unspecified)	i	-3	1	2	6	102
Cc1ccc2c(=O)n3c(nc2c1)C(Cc1ccccc1)NC(=O)c1cc2ccccc2cc1-3 (stereo unspecified)	.	1	.	.	.	.
Cc1ccc(Nc2cc(C)nc(NCc3ccccc3)n2)cc1	i	5	18	-1	51*	81
O=C(CCN1CCN(c2ccccn2)CC1)Nc1ccc(F)cc1	i	-3	-5	0	8	104
CN1CCN(CC(=O)N(Cc2c(C#N)c3ccccc3n2C)c2ccccc2)CC1	i	-1	8	-1	30*	80
Cc1c(NC(=O)C(C)Sc2n[nH]c(N)n2)c(=O)n(-c2ccccc2)n1C (stereo unspecified)	i	-1	0	0	38*	99
Cc1nnsc1-c1c(C(=O)N2CCOCC2)c(C)nn1-c1ccccc1	i	-2	-1	1	-10	101
Cc1nc(NC(=O)CSc2nnc(-c3ccncc3)n2C)sc1C	i	-2	8	.	3	103
COC(=O)CSC1=NS(=O)(=O)c2ccccc21	i	11*	20	1	-9	85
Cc1ccc(CC(=O)N2CCN(c3ccccc3F)CC2)cc1	i	-2	21	0	-2	88
Cc1cc(O)c(NC(=O)c2ccc(Br)o2)cc1C	i	14*	17	1	.	94
